PubChem BioAssay (Tox21)
Inconclusive results are not listed. Active and inactive are the calls of the source. Calls follow the shape of the dose curve; as a rule, active = well fitted curve in the direction sought with a large enough effect in the repeat runs; inconclusive = weak or mixed curves; inactive = no such curve, though single readings can be large; an effect the other way counts as inactive or inconclusive.

Columns and labels:
[1] = qHTS RealTime-Glo MT Cell Viability Assay in HepG2 cells - 8 hour (AID 1224873); also: nearly all actives have a fitted effect of over 55% in size
Summary of the method: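 HepG2 cells mixed with RealTime-Glo MT reagents (NanoLuc plus cell-permeant prosubstrate) were seeded at 600 cells/well, incubated 5 h at 37 C/5% CO2, then pinned with compounds in DMSO; nonlytic luminescence tracked viability during 40 h treatment.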

[2] = qHTS RealTime-Glo MT Cell Viability Assay in HEK293 cells - 40 hour (AID 1224874); details: RealTime-Glo luminescence; max response: stronger effect = lower value; also: nearly all actives have a fitted effect of over 50% in size; also: potency is read from the fitted curve at half-maximal effect
Summary of the method: (§1)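 Tox21 screen in HEK293 using RealTime-Glo MT chemistry, with cells and reagent co-dispensed. Luminescence proportional to viable cell number was captured at intervals during 40 h compound exposure at 37 C.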

[3] = A CellTox Green Cytotoxicity Assay to monitor cytotoxicity in HEK293 cells - 24 hour (AID 1224875); also: series mostly up to about 77 µM; nearly all actives have a fitted effect of over 45% in size
Summary of the method: (§2)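 Seeding of HEK293 cells together with cytotoxicity dye preceded a 5 h incubation at 37 C/5% CO2. Test compounds in DMSO were then added and fluorescence monitored across 40 h.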

[4] = A CellTox Green Cytotoxicity Assay to monitor cytotoxicity in HepG2 cells - 16 hour (AID 1224876); also: nearly all actives have a fitted effect of over 45% in size
Summary of the method: (§3)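 Nonlytic assay: viable cells exclude the dye, so fluorescence scales with cell death. HepG2 at 600 cells/well, compounds added after 5 h, signal read across 40 h.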

[5] = qHTS RealTime-Glo MT Cell Viability Assay in HepG2 cells - 32 hour (AID 1224877); also: nearly all actives have a fitted effect of over 55% in size
Summary of the method: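 Viability was tracked continuously by NanoLuc luminescence from prosubstrate reduced by living HepG2 cells, at successive time points over 40 h of compound exposure. Cells with reagent were preincubated 5 h at 37 °C before compound addition.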

[6] = A CellTox Green Cytotoxicity Assay to monitor cytotoxicity in HepG2 cells - 24 hour (AID 1224878); also: nearly all actives have a fitted effect of over 45% in size
Summary of the method: as §3

[7] = A CellTox Green Cytotoxicity Assay to monitor cytotoxicity in HepG2 cells - 40 hour (AID 1224879); also: nearly all actives have a fitted effect of over 40% in size
Summary of the method: as §3

[8] = qHTS RealTime-Glo MT Cell Viability Assay in HEK293 cells - 0 hour (AID 1224880); also: top concentration of the series differs between compounds; nearly all actives have a fitted effect of over 45% in size
Summary of the method: as §1

[9] = A CellTox Green Cytotoxicity Assay to monitor cytotoxicity in HEK293 cells - 32 hour (AID 1224881); also: nearly all actives have a fitted effect of over 40% in size
Summary of the method: as §2

[10] = A CellTox Green Cytotoxicity Assay to monitor cytotoxicity in HepG2 cells - 0 hour (AID 1224882); also: nearly all actives have a fitted effect of over 35% in size
Summary of the method: as §3
% is scaled to controls: 0 for no effect and ±100 for the full control effect.

Cc1cccc(C)c1OCC(C)N (configuration not stated)
inactive: outcome [1] | max response [2] 2.76% | outcome [3] | outcome [4] | outcome [5] | outcome [6] | Potency [7] | Potency [8] | Potency [9] | outcome [10]

Cc1ccccc1N=O
inactive: outcome [1] | max response [2] 9.08% | outcome [3] | outcome [4] | outcome [5] | outcome [6] | Potency [7] | Potency [8] | Potency [9] | outcome [10]

COCCOCCOCCOCCO
inactive: outcome [1] | max response [2] 4.56% | outcome [3] | outcome [4] | outcome [5] | outcome [6] | Potency [7] | Potency [8] | Potency [9] | outcome [10]

NCCS
inactive: outcome [1] | max response [2] 7.37% | outcome [3] | outcome [4] | outcome [5] | outcome [6] | Potency [7] | Potency [8] | Potency [9] | outcome [10]

O=C(CCN1CCN(CCO)CC1)N1c2ccccc2Sc2ccc(C(F)(F)F)cc21
inactive: outcome [1] | max response [2] -11.6% | outcome [3] | outcome [4] | outcome [5] | outcome [6] | Potency [7] | Potency [8] | Potency [9] | outcome [10]

Cc1cc(NC(=O)C2=C(O)c3ccccc3S(=O)(=O)N2C)no1
inactive: outcome [1] | max response [2] 4.93% | outcome [3] | outcome [4] | outcome [5] | outcome [6] | Potency [7] | Potency [8] | Potency [9] | outcome [10]

CC(C)NCC(O)COc1cccc2[nH]ccc12 (configuration not stated)
inactive: outcome [1] | max response [2] -0.192% | outcome [3] | outcome [4] | outcome [5] | outcome [6] | Potency [7] | Potency [8] | Potency [9] | outcome [10]

CCCCCCN
inactive: outcome [1] | max response [2] 9.84% | outcome [3] | outcome [4] | outcome [5] | outcome [6] | Potency [7] | Potency [8] | outcome [10]

O=C(O)c1cc(Br)c(O)c(Br)c1
inactive: outcome [1] | max response [2] -4.67% | outcome [3] | outcome [4] | outcome [5] | outcome [6] | Potency [7] | Potency [8] | Potency [9] | outcome [10]

Cc1cc(C(C)(C)C)c(O)c(C)c1CC1=NCCN1
inactive: outcome [1] | max response [2] 0.324% | outcome [3] | outcome [4] | outcome [5] | outcome [6] | Potency [7] | Potency [8] | Potency [9] | outcome [10]

Cc1cccc(C)c1NC(=O)c1ccccc1C(=O)O
inactive: outcome [1] | max response [2] 2.81% | outcome [3] | outcome [4] | outcome [5] | outcome [6] | Potency [7] | Potency [8] | Potency [9] | outcome [10]

CCCCCCCCC1CCC(=O)O1 (configuration not stated)
inactive: outcome [1] | max response [2] -1.86% | outcome [3] | outcome [4] | outcome [5] | outcome [6] | Potency [7] | Potency [8] | outcome [10]

Oc1ccccc1-c1nnco1
inactive: outcome [1] | max response [2] 2.75% | outcome [3] | outcome [4] | outcome [5] | outcome [6] | Potency [7] | Potency [8] | Potency [9] | outcome [10]

CC(C)CCCCOC(=O)c1ccccc1C(=O)OCCCCC(C)C
inactive: outcome [1] | max response [2] -1.41% | outcome [3] | outcome [4] | outcome [5] | outcome [6] | Potency [7] | Potency [8] | Potency [9] | outcome [10]

COc1cc2c(cc1OC)C(=O)CC2
inactive: outcome [1] | max response [2] -24.5% | outcome [3] | outcome [4] | outcome [5] | outcome [6] | Potency [7] | Potency [8] | Potency [9] | outcome [10]

CC1=C(C(=O)O)N2C(=O)[C@@H](NC(=O)[C@H](N)c3ccc(O)cc3)[C@H]2SC1
inactive: outcome [1] | max response [2] 13.3% | outcome [3] | outcome [4] | outcome [5] | outcome [6] | Potency [7] | Potency [8] | Potency [9] | outcome [10]

C[C@@H](Oc1ccc(CNC(=O)c2cccnc2Oc2ccc3c(c2)OCO3)c(F)c1)C(=O)O
inactive: outcome [1] | max response [2] 9.55% | outcome [3] | outcome [4] | outcome [5] | outcome [6] | Potency [7] | Potency [8] | Potency [9] | outcome [10]

CCCCCCOC(=O)CC
inactive: outcome [1] | max response [2] 2.45% | outcome [3] | outcome [4] | outcome [5] | outcome [6] | Potency [7] | Potency [8] | outcome [10]

O=C1CCCC(=O)O1
inactive: outcome [1] | max response [2] 15.9% | outcome [3] | outcome [4] | outcome [5] | outcome [6] | Potency [7] | Potency [8] | Potency [9] | outcome [10]

CC1(CO)CN(c2ccccc2)NC1=O (configuration not stated)
inactive: outcome [1] | max response [2] -10.7% | outcome [3] | outcome [4] | outcome [5] | outcome [6] | Potency [7] | Potency [8] | outcome [10]

COc1cc(N)ccc1C
inactive: outcome [1] | max response [2] 8.05% | outcome [3] | outcome [4] | outcome [5] | outcome [6] | Potency [7] | Potency [8] | Potency [9] | outcome [10]

C=C(C)C1CCC(C)(O)CC1 (configuration not stated)
inactive: outcome [1] | max response [2] 2.04% | outcome [3] | outcome [4] | outcome [5] | outcome [6] | Potency [7] | Potency [8] | Potency [9] | outcome [10]

CCCCNC1CC(C)(C)NC(C)(C)C1
inactive: outcome [1] | max response [2] 10.4% | outcome [3] | outcome [4] | outcome [5] | outcome [6] | Potency [7] | Potency [8] | Potency [9] | outcome [10]

N[C@@H](CCC(=O)Nc1ccc([N+](=O)[O-])cc1)C(=O)O
inactive: outcome [1] | max response [2] -16.1% | outcome [3] | outcome [4] | outcome [5] | outcome [6] | Potency [7] | Potency [8] | Potency [9] | outcome [10]

CCCOC(OCCC)OCCC
inactive: outcome [1] | max response [2] 6.14% | outcome [3] | outcome [4] | outcome [5] | outcome [6] | Potency [7] | Potency [8] | Potency [9] | outcome [10]

CCn1ccc(NS(=O)(=O)c2ccc(N)cc2)nc1=O
inactive: outcome [1] | max response [2] 5.4% | outcome [3] | outcome [4] | outcome [5] | outcome [6] | Potency [7] | Potency [8] | Potency [9] | outcome [10]

C=C(C)C(=O)OCCN(CC)CC
inactive: outcome [1] | max response [2] 2.31% | outcome [3] | outcome [4] | outcome [5] | outcome [6] | Potency [7] | Potency [8] | Potency [9] | outcome [10]

O=C(OCC(O)CO)c1ccccc1Nc1ccnc2c(C(F)(F)F)cccc12 (configuration not stated)
active: Potency [2] 3.79 µM
inactive: outcome [1] | outcome [3] | outcome [4] | outcome [5] | outcome [6] | Potency [7] | Potency [8] | outcome [10]

O=S(=O)(O)CCN1CCN(CCO)CC1
inactive: outcome [1] | max response [2] -3.48% | outcome [3] | outcome [4] | outcome [5] | outcome [6] | Potency [8] | outcome [10]

COc1ccc2c(c1)C(=O)N(CCc1ccc(S(=O)(=O)NC(=O)NC3CCCCC3)cc1)C(=O)C2(C)C
inactive: outcome [1] | max response [2] -9.27% | outcome [3] | outcome [4] | outcome [5] | outcome [6] | Potency [8] | Potency [9] | outcome [10]

COc1cc2c(cc1OC)[C@@H]1CC(=O)[C@@H](CC(C)C)CN1CC2
inactive: outcome [1] | max response [2] -11.9% | outcome [3] | outcome [4] | outcome [5] | outcome [6] | Potency [8] | Potency [9] | outcome [10]

C=C(C)C(=O)OCCNC(C)(C)C
inactive: outcome [1] | max response [2] 0.848% | outcome [3] | outcome [4] | outcome [5] | outcome [6] | Potency [8] | Potency [9]

CN(C)c1ccc(C=O)cc1
inactive: outcome [1] | max response [2] 14.8% | outcome [3] | outcome [4] | outcome [5] | outcome [6] | Potency [8] | Potency [9]

NNc1nnc(NN)c2ccccc12
inactive: outcome [1] | max response [2] 0.221% | outcome [3] | outcome [4] | outcome [5] | outcome [6] | Potency [8] | Potency [9] | outcome [10]

COC(=O)c1ccccc1C(=O)c1ccc(OCCN2CCCCC2)cc1
inactive: outcome [1] | max response [2] -12% | outcome [3] | outcome [4] | outcome [5] | outcome [6] | Potency [8] | outcome [10]

OCCN(CCO)c1cccc(Cl)c1
inactive: outcome [1] | max response [2] 0.212% | outcome [3] | outcome [4] | outcome [5] | outcome [6] | Potency [8] | outcome [10]

C=CCCCCCCCCCCCC
inactive: outcome [1] | max response [2] -0.0097% | outcome [3] | outcome [4] | outcome [5] | outcome [6] | Potency [8] | Potency [9] | outcome [10]

O=P(O)(O)OP(=O)(O)O
inactive: outcome [1] | max response [2] 2.82% | outcome [3] | outcome [4] | outcome [5] | outcome [6] | Potency [7] | Potency [8] | outcome [10]

O=C(OCc1ccccc1)C(=O)OCc1ccccc1
inactive: outcome [1] | max response [2] 1.62% | outcome [3] | outcome [4] | outcome [5] | outcome [6] | Potency [8] | Potency [9] | outcome [10]

CCOC(=O)c1ncn2c1CN(C)C(=O)c1cc(F)ccc1-2
inactive: outcome [1] | max response [2] -10.6% | outcome [3] | outcome [4] | outcome [5] | outcome [6] | Potency [8] | Potency [9] | outcome [10]

CCC(C=O)CC
inactive: outcome [1] | max response [2] -5.72% | outcome [3] | outcome [4] | outcome [5] | outcome [6] | Potency [8] | Potency [9]

CC(C)C(=O)OCCc1ccccc1
inactive: outcome [1] | max response [2] -2.86% | outcome [3] | outcome [4] | outcome [5] | outcome [6] | Potency [7] | Potency [8] | outcome [10]

FC(F)(F)c1ccccc1-n1ccnc1
inactive: outcome [1] | max response [2] -3.14% | outcome [3] | outcome [4] | outcome [5] | outcome [6] | Potency [7] | Potency [8] | outcome [10]

CCOC(=O)/C=C/c1ccccc1
inactive: outcome [1] | max response [2] -4.48% | outcome [3] | outcome [4] | outcome [5] | outcome [6] | Potency [8] | Potency [9]

CC(C)c1ccc2cc(C(C)C)ccc2c1
inactive: outcome [1] | max response [2] 11.1% | outcome [3] | outcome [4] | outcome [5] | outcome [6] | Potency [8] | Potency [9] | outcome [10]

COc1ccc(C2CNC(=O)C2)cc1OC1CCCC1 (configuration not stated)
inactive: outcome [1] | max response [2] -17.5% | outcome [3] | outcome [4] | outcome [5] | outcome [6] | Potency [8] | Potency [9] | outcome [10]

CC(=O)N[C@@H](CCC(=O)O)C(=O)O
inactive: outcome [1] | max response [2] 1.63% | outcome [3] | outcome [4] | outcome [5] | outcome [6] | Potency [7] | Potency [8] | outcome [10]

O=S(=O)(O)c1cc(O)c2ccc(Nc3ccccc3)cc2c1
inactive: outcome [1] | max response [2] 11.9% | outcome [3] | outcome [4] | outcome [5] | outcome [6] | Potency [8] | outcome [10]
